Assay [1] in a line: TOX21_p53_BLA_p4_viability: Viability Assessment in the Tox21 HCT-116 p53 Agonism Beta-lactamase Assay, Phase 4 (AID 2283597).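 Further: hits lower the luminescence signal meaning cytotoxicity.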 In outline:
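Cells plated, 5 h pre-incubation; DMSO compounds pinned (217-fold dilution); 16 h, 37C/5% CO2; CCF4-AM 2 h RT; CellTiter-Glo 30 min RT; luminescence read.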

The target of assay [2] is Cellular tumor antigen p53 (Homo sapiens) (UniProt P04637). Put plainly: TOX21_p53_BLA_p5_ratio: Tox21 HCT-116 p53 Agonism Beta-lactamase Assay, Ratio, Phase 5 (AID 2283599). In outline: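 HCT-116 cells carrying a p53-inducible beta-lactamase reporter were seeded at 4000 cells/well and dosed after 5 h with compound in DMSO (217-fold dilution). After 16 h at 37C, CCF4-AM substrate was added for 2 h, and the 460/530 nm emission ratio was scored as gain-of-signal versus DMSO.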
Cellular tumor antigen p53 (Homo sapiens), sequence (P04637 whole entry, looked up): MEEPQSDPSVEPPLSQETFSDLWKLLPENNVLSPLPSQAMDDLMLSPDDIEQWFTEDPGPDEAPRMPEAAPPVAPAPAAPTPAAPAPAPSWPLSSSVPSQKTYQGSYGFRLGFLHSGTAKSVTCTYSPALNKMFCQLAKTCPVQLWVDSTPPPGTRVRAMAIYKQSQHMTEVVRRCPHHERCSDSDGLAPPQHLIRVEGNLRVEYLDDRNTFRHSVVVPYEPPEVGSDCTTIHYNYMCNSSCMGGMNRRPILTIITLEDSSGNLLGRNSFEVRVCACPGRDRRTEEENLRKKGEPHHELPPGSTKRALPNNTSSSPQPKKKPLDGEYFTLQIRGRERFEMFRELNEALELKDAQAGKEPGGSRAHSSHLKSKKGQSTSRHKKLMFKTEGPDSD

For assay [3] the target is unchanged. Put plainly: TOX21_p53_BLA_p4_ratio: Tox21 HCT-116 p53 Agonism Beta-lactamase Assay, Ratio, Phase 4 (AID 2283601). The gist of the method: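 HCT116 cells carrying an inducible beta-lactamase reporter were plated at 4000 cells/well, rested 5 h, then exposed to compounds in DMSO (217-fold dilution) for 16 h at 37C. CCF4-AM substrate was loaded 2 h at room temperature; 460/530 nm emission ratio scored gain-of-signal versus DMSO.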

Assay [4] can be described thus: TOX21_p53_BLA_p5_viability: Viability Assessment in the Tox21 HCT-116 p53 Agonism Beta-lactamase Assay, Phase 5 (AID 2283600). The gist of the method: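 4000 cells/well; 5 h pre-incubation; DMSO compounds pin-transferred, 217-fold dilution; 16 h, 37C/5% CO2; CCF4-AM 2 h RT; CellTiter-Glo 30 min RT; luminescence.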

Records with an inconclusive call do not appear. The source made the active and inactive calls. How the source made its calls: active means hit-call score of the fitted dose curve at least 0.9, where 1 is the maximum; inconclusive means response in the unintended direction; inactive means score below 0.9.

Turning to `C=CC(=O)OCCCCCC`, the outcome in assay [1], in assay [2] and in assay [3] was inactive.
Consider `c1ccc2scnc2c1`, for which the outcome in assay [2], in assay [4] and in assay [3] was inactive.
For the molecule `O=S(=O)(O)c1cc(O)c(O)c(S(=O)(=O)O)c1`, the result in assay [1], in assay [4] and in assay [3] was inactive.
For the molecule `COc1ccc(C(C)=O)cc1`, the result in assay [2], in assay [4] and in assay [3] was inactive.
On to `CC(=O)OC(C)(C)C`, for which the result in assay [3] was inactive.
As to `CCCCCCCCCO`, the call in assay [1] and in assay [4] was inactive.
Regarding `CCC(C)C1CCCCC1=O` (stereo unspecified), in assay [4], the molecule was classed as inactive.
With `CC(C)(O)CCc1ccccc1`, the outcome in assay [2] and in assay [3] was inactive.
As to `CNC(=C[N+](=O)[O-])NCCSCc1ccc(CN(C)C)o1`, the molecule was called inactive in assay [1], in assay [4] and in assay [3].
With `CCCCCCC(C)O` (stereo unspecified), the result in assay [1], in assay [2] and in assay [3] was inactive.
Take `CCCCCCC(O)CCOC(C)=O` (stereo unspecified): the result in assay [2], in assay [4] and in assay [3] was inactive.
As to `Cc1cc(N)n(-c2ccccc2)n1`, the outcome in assay [3] was inactive.
For the molecule `CCCc1ccc(O)cc1`, the result in assay [1], in assay [2] and in assay [3] was inactive.
For the molecule `CCO[Si](CC)(OCC)OCC`, the result in assay [1], in assay [4] and in assay [3] was inactive.
For the molecule `CCCCCCCOC(C)=O`, the molecule was classed as inactive in assay [1] and in assay [3].
`[Cu+]`: the molecule was classed as inactive in assay [1] and in assay [4].
Regarding `S=c1[nH][nH]c(=S)s1`, the outcome in assay [1], in assay [2] and in assay [3] was inactive.
Take `CCOC(=O)CC1(C)OCC(C)O1` (stereo unspecified): the outcome in assay [2] and in assay [4] was inactive.
For the molecule `Cc1ccc(C(C)(C)O)cc1`, the outcome in assay [2], in assay [4] and in assay [3] was inactive.
Turning to `CC/C=C\CCCCO`, the outcome in assay [2], in assay [4] and in assay [3] was inactive.
On to `CCCCCC1C(=O)CCC1CC(=O)OC` (stereo unspecified), for which the outcome in assay [2], in assay [4] and in assay [3] was inactive.
As to `CC1=CC(O)CC(C)(C)C1` (stereo unspecified), the outcome in assay [4] and in assay [3] was inactive.
`CCCCOCCOC(=O)c1ccccc1C(=O)OCCOCCCC`: the result in assay [1] and in assay [3] was inactive.
Take `OCCCO`: the outcome in assay [2], in assay [4] and in assay [3] was inactive.
For `NC(N)=S`, the result in assay [2], in assay [4] and in assay [3] was inactive.
For `CCCCCCCCOS(=O)(=O)O`, the outcome in assay [4] and in assay [3] was inactive.
Turning to `OC[C@H]1O[C@@H](O[C@H]2[C@H](O)[C@@H](O)[C@H](O)O[C@@H]2CO)[C@H](O)[C@@H](O)[C@H]1O`, in assay [4], the result was inactive.
Consider `O=C(O)c1cccc(Cl)n1`, for which, in assay [4], the molecule was called inactive.
Take `C=C(C)C(=O)OCCC(C)OC(=O)C(=C)C` (stereo unspecified): the result in assay [1], in assay [2] and in assay [3] was inactive.
Take `CC1(C)CC(=O)CC(C)(C)N1`: the result in assay [1], in assay [2] and in assay [3] was inactive.
Regarding `c1ccc(Cc2ccccc2)cc1`, the result in assay [4] was inactive.
On to `CCCO[Si](OCCC)(OCCC)OCCC`, for which the result in assay [1], in assay [4] and in assay [3] was inactive.
